Here are results for four molecules from ChEMBL document CHEMBL1157539, “Thousands of chemical starting points for antimalarial lead identification” (Nature, 2010).

Holding throughout (type): functional
Test [1] has as its system Plasmodium falciparum. As to the kind of experiment: GSK_TCMDC: Inhibition of Plasmodium falciparum 3D7 in whole red blood cells, using parasite LDH activity as an index of growth. Test compounds present at 2uM.
Test [2] relates to Plasmodium falciparum. The experiment in a line: GSK_TCMDC: Inhibition of Plasmodium falciparum Dd2 in whole red blood cells, using parasite LDH activity as an index of growth. Test compounds present at 2uM.
A further test concerns HepG2. As to the kind of experiment: GSK_TCMDC: Percent inhibition of human HepG2 cell line. Test compounds present at 10uM.

Usually Inhibition stands for the relative decrease from the control value, in per cent. A high value points to strong suppression. `CN(Cc1ccccc1)C1CCCN(c2cc(NC(=O)c3ccc(F)cc3)ccn2)C1.O=C(O)C(F)(F)F` (configuration not stated): the Inhibition was 93% in the test with Plasmodium falciparum [1], 95% with Plasmodium falciparum [2] and 7% in the test on HepG2.

On to `CC(C)c1ccc(CN2CCC(NC(=O)c3ccc(-c4ccccc4F)s3)CC2)cc1.O=C(O)C(F)(F)F`, for which the Inhibition amounted to 81% in the test with Plasmodium falciparum [1], 13% in the test on Plasmodium falciparum [2] and 46% in the test with HepG2.

Take `O=C(O)C(F)(F)F.c1ccc(CNCc2cccc(-c3ccc(-c4nc5ccccc5[nH]4)s3)c2)cc1`: the Inhibition in the test on Plasmodium falciparum [1] came to 95%; in the test with Plasmodium falciparum [2] it was 63%; in the test on HepG2 it was 8%.

On to `COc1ccc2nc(-c3cc(-c4ccc(NC(=O)C(C)C)cc4)cnc3N)[nH]c2c1`, for which the results for the Inhibition in the test with Plasmodium falciparum [1], in the test with Plasmodium falciparum [2] and with HepG2 were 100%, 47% and 43%, respectively.
